Laboratory results published in PubChem BioAssay (NCATS).
Records with an inconclusive call do not appear. A number with no mark means an inactive call. Active and inactive are the calls of the source. Calls come from the whole dose curve; as a rule, active = well fitted cell-killing curve with a large enough effect; inconclusive = small, poorly fitted or top-dose-only effect; inactive = flat fitted curve, though single readings scatter.

Assay: SDT Cancer Cell Toxicity qHTS against the NCATS CANVASS Library (AID 1347365); note: nearly all actives have a fitted effect of over 60% in size
Details: SDT dog glioma viability, ATP luminescence, 72 h; series mostly up to 46.1 µM; activity change, negative = cytotoxicity: at the top concentration
From the text: Natural products and their derivatives continue to be wellsprings of nascent therapeutic potential. However, many laboratories have limited resources for biological evaluation, leaving their previously isolated or synthesized compounds largely or completely untested. To address this issue, the Canvass library of natural products was assembled (https://tripod.nih.gov/canvass), in collaboration with academic and industry researchers, for quantitative high-throughput screening (qHTS) across a diverse set of cell-based and biochemical assays. The pure (>85% purity by liquid chromatography/mass spectrometry [LC/MS]) Canvass library of 346 natural products were submitted by 45 academic laboratories and companies around the world. We collected pure natural products to circumvent deconvolution and structure elucidation due to time and resource limitations. The library was formatted into 1536-well plates and evaluated in 50 qHTS (in an 11-pnt concentration series) bioassays with broad scope of disease-relevant mechanisms. The resulting data set from 50 different assays was then systematically analyzed to identify overall trends and specific natural products with interesting biological activities. Reported herein are the results of each individual qHTS and their corresponding assay protocol. This assay uses ATP (luminescence) content to measure the cytotoxiciy of compounds on SDT dog glioma cancer cell line. National Center for Advancing Translational Sciences (NCATS), Rockville, MD National Institute of Health (NIH), Bethesda, Maryland
Cancer Cell Toxicity qHTS protocol: for cell lines G06, J3T, and SDT. 1. In a 1536 well, tissue culture treated white solid bottom plates (Corning 7494), 5 uL of SDT cell solution (final concentration of 500 cells / well) was dispensed using the Multidrop Combi dispenser (Thermo Fisher Scientific) into columns 2, 3, 5-48. 2. Control and Compounds were pin transferred (~23 nL volume) to the assay plates via Wako Pin-tool (Wako Automation, Richmond VA) equipped with a 1536 pin head. The compounds were transferred to columns 5-48 resulting in a final concentration ranging from 0.17 nM to 103 uM. Dose response titration of Bortezomib was pin transferred into column 2 (1mM; 1:2 dilution; 16 points) resulting to a final concentration range of 0.1 nM - 4.6 uM. 3. The assay plates were further incubated in the at 37C, 5% CO2, 95% Rh for 72 hr. 4. After incubation, 3 uL of CellTiterGlo reagent (Promega) was added to the assay plates (column 1-48, rows 1-32) and centrifuged for 15 sec at 1000 rpm to remove bubbles. 5. Luminescence signal was acquired via the ViewLux plate reader (PerkinElmer) using a clear emission filter, 2 sec exposure, and 1x binning settings.
% is set by controls: 0 for no effect and ±100 for the full control effect; potency is the fitted concentration of half-maximal effect.

SMILES | activity change, negative = cytotoxicity | Potency | outcome
CC(=O)c1c(C)cc2c(c1O)C(=O)c1c(O)cc(O)cc1C2=O | -0.961% |  | 
O=C(OC[C@H]1O[C@@H](OC(=O)c2cc(O)c(O)c(O)c2)[C@H](OC(=O)c2cc(O)c(O)c(O)c2)[C@@H](OC(=O)c2cc(O)c(O)c(O)c2)[C@@H]1OC(=O)c1cc(O)c(O)c(O)c1)c1cc(O)c(O)c(O)c1 |  | 23.5 µM (active) | 
COc1ccc2[nH]c3c(c2c1)CCN1C[C@H]2C[C@@H](OC(=O)c4cc(OC)c(OC)c(OC)c4)[C@H](OC)[C@@H](OC)[C@H]2C[C@H]31 |  | 0.526 µM (active) | 
Cc1cc(O)cc2c1C(=O)c1c(O)cc(O)cc1C2=O |  |  | inactive
CC1=C[C@H]2[C@H]3C(=O)C(c4ccc(O)cc4)=C[C@@]3(c3ccc(O)cc3)[C@@H]1C(=O)[C@]2(C)O |  | 0.209 µM (active) | 
C[C@@H]1CC[C@]2(C(=O)O)CC[C@]3(C)C(=C2[C@H]1C)CC[C@@H]1[C@@]2(C)CC[C@H](O)C(C)(C)[C@@H]2CC[C@]13C | -23.5% |  | 
O=C1CC(c2ccc(O)cc2)Oc2cc(O)cc(O)c21 (stereo not given) | 14.2% |  | 
COC(=O)[C@@]12Oc3cccc(O)c3C(O)=C1C(=O)C[C@H](C)[C@H]2O | -7.89% [at 91.4 µM] |  | 
COc1cc(C2OCC3C(c4ccc(O)c(OC)c4)OCC23)ccc1O (stereo not given) | 2.04% [at 9.19 µM] |  | 
C=C1C[C@H]2O[C@@H]3[C@@H]4[C@H](CC[C@@](C)(O)[C@@H]42)[C@H](C)COC3(C)[C@@H](OC(=O)CCCCCCC)CC1=O (stereo not given in full) |  | 23.5 µM (active) | 
COc1c(O)cc(O)c2c(=O)cc(-c3ccccc3)oc12 | -1.73% |  | 
C=C1CC[C@@H](Br)C(C)(C)[C@]12CC=C(C)C(=O)C2 | 3.36% |  | 
C[C@H]1C=C[C@H]2CCCC[C@@H]2[C@H]1C(=O)[C@H]1CC2=C(C(=O)O)CCN2C1=O | -6.6% |  | 
O=C1c2c(O)cc(O)cc2OC(c2ccc(O)cc2)C1O (stereo not given) | 1.66% |  | 
C=C1[C@@]2(C)CC3C4(C)CCC(O)C(C)(C)C4CCC3(C)[C@]1(C(=O)OC)C(=O)C(C)(O)C2=O (stereo not given in full) | -6.34% |  | 
CC(=O)O[C@H]1c2ccccc2-c2c3c(cc4c2[C@@H]1N(C(C)=O)CC4)OCO3 | -18.6% |  | 
C[C@@]12CCC[C@@](C)(C(=O)O)[C@H]1CC[C@@]13C[C@@H](CC[C@H]12)[C@](C)(O)C3 | -1.43% |  | 
CN1C(=O)C(=O)N2C(=C[C@]3(c4c[nH]c5ccccc45)c4ccccc4N[C@H]23)C1=O |  |  | inactive
C/C=C(/C)c1cc(O)c(C)c2c1Oc1cc(O)cc(C)c1C(=O)O2 | 9.65% |  | 
CCC(=O)CCCCC[C@@H]1NC(=O)[C@H]2CCCCN2C(=O)[C@H](C(C)C)NC(=O)[C@H](Cc2cn(OC)c3ccccc23)NC1=O |  | 7.43 µM (active) | 

SMILES | activity change, negative = cytotoxicity | Potency | outcome
CN1CC[C@@]23c4ccccc4N[C@@H]1[C@@]21CCN(C)[C@@H]3Nc2ccccc21 | -20.3% |  | 
CN1CC[C@]23c4ccccc4N[C@H]1[C@]21CCN(C)[C@H]3Nc2ccccc21 | 7.64% |  | 
C/C=C/C1C=CC2CC(C)CC(C)C2C1C(=O)CC(=O)NC(CO)C/C=C/CCCCC (stereo not given) |  | 1.48 µM (active) | 
CC[C@@H](c1cc(OC)c(OC)cc1OC)[C@H](C)[C@@H](/C(C)=C/c1cc(OC)c(OC)cc1OC)c1cc(OC)c(OC)cc1OC |  | inactive | 
C=C(C)C(=O)O[C@H]1C[C@@]2(C)OC(=CC2=O)/C(C)=C\[C@H]2OC(=O)C(=C)[C@H]12 |  | 1.66 µM (active) | 
C/C=C1/CN2C3CC1C1C=CC(=O)N4c5ccccc5[C@@]3(C[C@@H]2C2=C[C@H]3C5CC6N(CC[C@@]67c6ccccc6N(C2=O)[C@@H]37)C/C5=C/C)[C@H]14 (stereo not given in full) |  | 10.5 µM (active) | 
COc1cc2c(c(O)c1O)C(=O)c1c(coc1C)C2=O |  | 14.8 µM (active) | 
C/C=C1/C2=CCCN3C(=O)O[C@H]([C@H]1O)[C@H]23 | -11.6% |  | 
CCC(C)=C1OC(=O)[C@H](C)[C@H](O)[C@H](Cc2cccnc2)NC(=O)C(NC(=O)c2ncccc2O)C(C)OC1=O (stereo not given in full) | -14.6% |  | 
COc1ccc([C@@H]2c3cc4c(cc3C(=O)C(C)C2C)OCO4)cc1OC (stereo not given in full) | -1.33% |  | 
C/C1=C/[C@@H](C)[C@H](O)C/C=C/CC/C=C/C(=O)O[C@@H]1[C@H](C)C(=O)CCCC1CC(=O)NC(=O)C1 |  | 5.26 µM (active) | 
CC(C)=CCC[C@]12c3cc4c(cc3CC[C@@]1(C)[C@H](C)CC[C@@H]2O)[nH]c1ccccc14 | -14.7% |  | 
C/C(=C\[C@H](C)C(=O)/C=C/CC1CC(=O)NC(=O)C1)[C@@H]1OC(=O)CCCC/C=C/[C@H](O)[C@@H](O)[C@@H]1C |  | 13.2 µM (active) | 
C=C[C@@]1(C)CC[C@@H]([C@H](C)C(C)=O)O1 | -2.31% |  | 
CO[C@H]1/C=C/CCCCC(=O)O[C@@H](/C(C)=C/[C@H](C)C(=O)C[C@H](O)CC2CC(=O)NC(=O)C2)[C@@H](C)C1 |  | 4.69 µM (active) | 
CO[C@@H]1[C@H](O)[C@@H](C)O[C@@H](OC[C@@H]2C(C)OC(=O)/C=C/[C@H](C)C(O[C@@H]3O[C@H](C)CC4(OC(=O)O[C@@H]4C)C3O)[C@@H](C)CC(C)C(=O)/C=C/[C@H]3OC23)[C@@H]1OC (stereo not given in full) |  | 16.6 µM (active) | 
O[C@H]1C=C2[C@H]3CN(Cc4cc5c(cc43)OCO5)[C@H]2C[C@@H]1O |  | 7.43 µM (active) | 
C=C1CCC2C(C)(C(=O)O)CCC(CC/C(C)=C/C(=O)NC(CCC(N)=O)C(=O)O)[C@@]2(C)C1 (stereo not given in full) | 19.5% |  | 
COc1cc2c(cc1OC)[C@@H](c1ccc3c(c1)OCO3)C(C)C(C)C2=O (stereo not given in full) | -18.2% |  | 
CC(C)C[C@@H]1c2c(O)c(C=O)c(O)c(C=O)c2O[C@]2(C)C=C[C@@H](C(C)C)C[C@H]12 | -4.26% |  | 
